EBV LMP1 NFkB – reduces LMP1-driven NF-kappaB luciferase signal; LMP1-induced NF-kappaB luciferase reporter cells, luminescence; inhibition, % at 12.5 µM; 350,000 tested, 0.69% active; AID 504558; in the data active = inhibition above about 41%; inconclusive = no clear call, values can overlap the other calls;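 also: 0% = neutral control wells and 100% = reference inhibitor control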
TWEAK Fn14 block – blocks TWEAK-Fn14 interaction in a reporter cell assay | TWEAK-stimulated Fn14 reporter cells, luciferase luminescence, 8 h | inhibition, % at 10 µM | 360,000 tested, 2% active; in the data active = inhibition above about 50%
EWS-Fli inh – inhibitors of EWS/Fli oncoprotein transcriptional activity; A673 NR0B1-luciferase reporter, viability-normalised; 350,000 tested, 0.67% active; AID 651661; inhibition, % at 12.6 µM;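 active = mean inhibition of at least 50% after viability correction, with every replicate also passing that limit; inconclusive = mean reaches 50% but only one of two replicates passes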;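 also: firefly luciferase signal divided by Alamar Blue viability fluorescence both relative to DMSO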
TROY signal inh – blocks TROY-dependent signaling in reporter cells; inhibition, % at 10 µM; AID 1347056; 360,000 tested, 0.98% active; Q293 LMP1-TROYcd NF-kB luciferase reporter, 4 h;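 active = compounds whose plate-normalised and pattern-corrected inhibition of the luciferase reporter signal at the single screening dose is 50% or more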
LGR2 inh – Drosophila LGR2 receptor signaling inhibition; HEK293 LGR2, CRE-luciferase, bursicon-stimulated, 4 h; inhibition, % at 9.99 µM; 380,000 tested, 0.35% active; AID 720647;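 active = drop in luminescence signal, shown as inhibition above about 50% in the replicate tests, limit read from the data, passing the limit was not always enough; inconclusive = probably only some replicates passing the limit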;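 also: agonist challenge used bursicon conditioned medium at about half maximal strength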
PAX8 inh HTS – PAX8 transcriptional activity inhibition | 360,000 tested, 1.2% active | inhibition, % at 12.6 µM | RMG-I TPO-luciferase reporter, SteadyGlo, 24 h;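 active = mean replicate inhibition at least 60% with every replicate also reaching 60%; inconclusive = only one of the two criteria is met; inactive = mean below 60% and not all replicates reaching 60%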;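 also: luciferase light reporting Pax8 driven TPO promoter activity; plate controls were median of neutral control wells for no effect and mitoxantrone controls for full effect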
The depositor's hits bear a star; u = inconclusive; x = not tested or not shown. Sampled rows, rich in hits. Any-hit rate of the full collection: about 3.1%.

SMILES	EBV LMP1 NFkB	TWEAK Fn14 block	EWS-Fli inh	TROY signal inh	LGR2 inh	PAX8 inh HTS
CCOC(=O)c1c(NC(=O)CSc2nnc(-c3c[nH]c4ccccc34)n2CCOC)sc2c1CCCCC2	3	53*	7	3	28	43
Cc1ccc(-c2ccc(=O)n(CC(=O)NCCN3CCCCC3C)n2)cc1 (stereo not drawn)	1	15	x	9	x	x
C[C@H](CO)N1C[C@H](C)[C@H](CN(C)C(=O)Nc2cccc3ccccc23)Oc2ccc(NC(=O)CCCN(C)C)cc2C1=O	x	x	-11	x	6	-21
CS(=O)(=O)c1nc(-c2ccccc2)cc(C(F)(F)F)n1	30	47	x	53*	x	x
C[C@H]1CN([C@@H](C)CO)C(=O)c2cccc(NC(=O)C3CC3)c2O[C@@H]1CN(C)C(=O)Nc1cccc2ccccc12	x	x	2	x	10	-3
O=C(CSc1cccc2cccnc12)N/N=C/c1ccc(O)cc1	7	-2	-114	-11	-14	5
Cc1nc(Nc2ccc(Cl)c(Cl)c2)sc1C(=O)Nc1ccccc1	-4	84*	-4	38	-13	-13
O=C(Cn1cc(Br)ccc1=O)Nc1ccc2c(c1)OCO2	-14	4	-6	21	5	7
O=C(Nc1ccccc1)N1CCCCN2[C@H](CO)[C@H](c3ccc(C#Cc4cccnc4)cc3)[C@@H]2C1	x	x	6	x	13	-23
O=C(NC(=S)Nc1ccccc1[N+](=O)[O-])c1ccccc1	-13	-13	-52	-25	-26	-28
COc1ccccc1-c1ccc2c(c1)[C@H]1[C@H](CCN1S(=O)(=O)c1cn(C)cn1)[C@H](CO)N2	x	x	-47	x	-47	-58
CCCC(=O)NC(c1ccccc1)c1ccc2cccnc2c1O (stereo not drawn)	40	13	27	12	x	79*
COc1ccc(-n2c(Cc3cccn3C)nnc2SCC(=O)Nc2ccc(C)c(Cl)c2)cc1	-19	52*	11	-16	-3	17
O=C(N/N=C\c1ccc(OC(=O)c2cccs2)cc1)c1ccc(Cl)cc1	-20	-47	0	-31	-24	-12
COCCNC(=O)C[C@@H]1CC[C@H]2[C@@H](COc3ccc(NC(=O)COC)cc3C(=O)N2C)O1	x	x	7	x	-2	-3
CCCc1cc(NCCCN2CCOCC2)n2c(nc3ccccc32)c1C#N	-14	82*	x	x	x	x
Fc1c(F)c(C(F)(F)F)c(F)c(F)c1N/N=C\c1cccs1	-6	60*	x	40	x	x
CCCCN(C(=O)C1CC1)C1CCS(=O)(=O)C1 (stereo not drawn)	-4	7	-3	-3	3	-26
C[C@@H]1CCCCO[C@H](CN(C)C(=O)CCC(F)(F)F)[C@H](C)CN([C@@H](C)CO)C(=O)c2cc(NC(=O)c3ccccc3)ccc2O1	x	x	3	x	-8	-26
CC1(C)CC[C@]2(C(=O)n3ccnc3)CC[C@]3(C)[C@H](C(=O)C=C4[C@@]5(C)C=C(C#N)C(=O)C(C)(C)[C@@H]5CC[C@]43C)[C@@H]2C1	90*	106*	76*	75*	9	39
C(=N\Nc1nc2ccccc2[nH]1)/c1cccc2cccnc12	71*	26	-1	-3	33	4
CCC(=O)Nc1ccc(N2CCN(C(=O)c3ccccc3C)CC2)cc1	-3	-1	x	-3	x	x
COCCOC(=O)C1=C(C)NC(=O)NC1c1ccc(-c2ccc(F)cc2)o1 (stereo not drawn)	-10	-8	14	-18	-25	12
CC1(Cc2ccc3c(c2)OCO3)C(=O)Nc2ccc(-c3cccc(C(F)(F)F)c3)cc21 (stereo not drawn)	x	103*	19	6	x	8
COc1ccc2[nH]c3c(C)c4ccncc4c(C)c3c2c1	-11	54*	59*	46	x	x
SMILES	EBV LMP1 NFkB	TWEAK Fn14 block	EWS-Fli inh	TROY signal inh	LGR2 inh	PAX8 inh HTS
O=C(CN1C(=O)CCC1=O)NNc1ccc2ccccc2c1	-15	70*	22	67*	-5	3
COc1ccc(Cn2c(C)nc3c(c2=O)c2nc4ccccc4nc2n3Cc2ccco2)cc1	13	52*	45	9	-18	u
CSc1nnnn1-c1ccc(Cl)cc1	4	-2	-3	-2	1	4
COc1ccc(-c2cccc(-c3nc(C(=O)NCC(F)(F)F)cc4c3[C@H](CCO)N([S@@](=O)C(C)(C)C)C4)c2)cc1	x	x	8	x	31	-8
CN1C(=O)C2(NC(=O)c3ccccc3N2C)c2ccccc21 (stereo not drawn)	2	13	-1	-6	12	2
Cc1[nH]c2ccccc2c1/C=N/n1cnnc1	-13	-10	x	13	x	x
O=S(=O)(NCC1CCCO1)c1cc(Cl)ccc1Br (stereo not drawn)	6	-10	x	-7	21	x
Cc1ccc(/C=N/NC(=O)c2ccncc2)o1	-8	10	9	-7	1	84*
COc1ccc(CN(C)C[C@H]2OCCCC[C@H](C)Oc3ccc(NC(=O)Nc4cccc5ccccc45)cc3C(=O)N([C@H](C)CO)C[C@H]2C)cc1	x	x	70*	x	-1	-1
Cc1c(C(=O)Nc2ccc3c(c2)OCCO3)cnn1C	31	91*	20	73*	-15	-120
Cc1ccc(S(=O)(=O)N(C)c2ccc(OCC(=O)Nc3nc4ccccc4s3)cc2)cc1	10	70*	-2	24	-11	-24
COCCN(Cc1cc2cc(C)cc(C)c2nc1Cl)C(=O)Nc1ccccc1	6	5	43	0	-6	x
C=CC(=O)Nc1cccc(Oc2ccnc(Nc3ccc(N4CCN(C)CC4)cc3)n2)c1	35	-7	5	16	23	74*
N=c1oc2ccccc2cc1C(=O)Nc1cccc(F)c1	-25	50	-45	-11	-65	-90
COc1ccc2c(COC(=O)CNC(=O)C34CC5CC(CC(C5)C3)C4)cc(=O)oc2c1	0	-18	5	-10	-5	122*
CCc1ccc(-c2cc(C)no2)cc1S(=O)(=O)N1CCN(c2ccccn2)CC1	-1	-5	13	50*	-7	27
C[C@H](NC(=O)C[C@H]1C[C@@H]2c3cc(NC(=O)C4CCOCC4)ccc3O[C@@H]2[C@H](CO)O1)c1ccccc1	x	x	-5	x	1	-3
COCC#Cc1cnc2c(c1)C(=O)N([C@@H](C)CO)C[C@@H](C)[C@@H](CN(C)C(=O)Cc1ccncc1)O2	x	x	2	x	-8	x
COC(=O)C[C@H]1CC[C@H](NS(=O)(=O)c2ccc(OC)cc2)[C@H](CO)O1	x	x	-5	x	0	-2
O=C(NC1=C(Nc2ccc(Cl)cc2)C(=O)c2ccccc2C1=O)c1ccccc1	-2	27	-8	21	x	47

Screening results as filed in PubChem.
